Screening data deposited in PubChem BioAssay by National Center for Advancing Translational Sciences (NCATS).
HT1080 IDH1KD tx = kills HT-1080 cells with IDH1 knockdown; AID 686971; HT-1080 IDH1 knockdown viability, ATP luminescence, 48 h; Potency, µM (top dose mostly 46.1 µM), actives largely listed as cytotoxic; 360,000 compounds, 2% hits
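Cytotoxicity counter-line: IDH1KD HT-1080, 48 h, CellTiter-Glo. Curves classed by r2, magnitude and activity.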
TDP1 cell noCPT = qHTS for Inhibitors of human tyrosyl-DNA phosphodiesterase 1 (TDP1): qHTS in cells in absence of CPT | DT40 Tdp1-/- hTDP1 cells, no CPT, ATP luminescence, 48 h | Potency, µM (titrated, usually from 46.2 µM), usual class: inhibitors | 420,000 compounds, 15% hits | AID 686978, 2013; also: nearly all actives have a fitted effect of over 55% in size
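Compound effects on proliferation are scored in DT40 Tdp1-/-;hTDP1 cells in the absence of CPT. ATP levels (CellTiter-Glo luminescence) are recorded after a ≥48 hr, 37 °C incubation.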
ELG1 DNA repair = ELG1-dependent DNA repair inhibition; HEK293T ELG1-luciferase reporter, luminescence, 16 h; DNA damage induced by 5-fluorouridine; 330,000 compounds, 2.3% hits; Potency, µM (top dose mostly 46.1 µM), hits mostly inhibitors; also: nearly all actives have a fitted effect of over 55% in size
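Quantitative HTS, concentration-response format. 2,000 cells/well co-treated with 5-fluorouridine and compound, 16 hr in 5% CO2 at 37 °C; ONE-Glo luminescence read after 30 min.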
HT1080NT lethal = kills 2HG-producing HT-1080-NT fibrosarcoma cells. 360,000 compounds, 1.6% hits. Potency, µM (titrated, usually from 46.1 µM), hits mostly cytotoxic. HT-1080-NT fibrosarcoma viability, CellTiter-Glo ATP luminescence, 48 h. AID 686970;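 also: NT is the 2HG producing partner of a matched IDH1 knockdown line; nearly all actives have a fitted effect of over 55% in size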
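Compounds were tested in concentration-response format on HT-1080-NT cells for 48 hours at 37 degrees C. Cell viability came from CellTiter-Glo luminescence; curves were classified by r2, response magnitude and activity.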
TDP1 cell CPT = growth inhibition of DT40 Tdp1-/-;hTDP1 cells with camptothecin (screen for TDP1 inhibitors). chicken DT40 Tdp1-/-;hTDP1 cells + 20 nM CPT, ATP luminescence, 48 h. Potency, µM (series often up to 46.2 µM), actives largely listed as inhibitors. 420,000 compounds, 12% hits. AID 686979; also: nearly all actives have a fitted effect of over 55% in size
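Cell growth measured by CellTiter-Glo luminescence after a minimum 48 h, 37 C compound exposure with 20 nM CPT in Tdp1-knockout DT40 cells stably expressing hTDP1, seeded 400/well; qHTS titration format.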
IL-1B inflam inh = inhibitors of inflammasome signaling (IL-1 beta secretion); activity change, % at 57.5 µM; AID 743279; THP-1 LPS/ATP IL-1B secretion, AlphaLISA, 16 h; active compounds read low; 360,000 compounds, 4.7% hits; in the data active = activity change below about -50%; inconclusive = mostly about -30% to -49%
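THP-1 cells pretreated 1 hr with compounds (up to 57.5 uM final), then stimulated with LPS (250 ng/mL final) plus ATP (1.25 mM final); secreted IL-1B measured by AlphaLISA after 16 hr, decreased signal indicating inhibition.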
Each line names hits and unclear results; the compound was inactive in the other large screens; ! = a repeat was not active. Shown are actives, neighbours in structure and some others; about 19% of the full set was active somewhere. Unless noted, calls follow the shape of the dose curve; as a rule, active = well fitted curve in the direction sought with a large enough effect; inconclusive = small, poorly fitted or top-dose-only effect, or another doubt; inactive = no such curve, though single readings can be large; an effect the other way counts as inactive or inconclusive.

Cc1c(Cl)cccc1NC(=O)N1CCN(C(=O)c2ccco2)CC1	TDP1 cell CPT inconclusive
COc1ccc(CNC(=O)C[C@H]2C[C@H](C(=O)N(C(C)C)C(C)C)[C@@]3(C)c4[nH]c5cc(CCC(=O)N(C)C)ccc5c4CCN3C2=O)cc1OC	TDP1 cell noCPT inconclusive
C[C@H](NC(=O)c1nc[nH]c1C(=O)NCCCCCNC(=O)OC(C)(C)C)c1ccccc1	TDP1 cell noCPT 16µM, ELG1 DNA repair inconclusive, TDP1 cell CPT 15µM
COc1cc(/C=C(\C#N)C(=O)Nc2cccc(C(=O)O)c2)ccc1OCc1ccc(C)cc1	ELG1 DNA repair inconclusive
CCOC(=O)C1(Cc2cccc(OC)c2)CCCN(C(=O)c2cc(C)oc2C)C1 (stereo unspecified)	TDP1 cell noCPT 13µM, ELG1 DNA repair inconclusive, TDP1 cell CPT 21µM
CC1=C(C(=O)Nc2ccccc2)C2(CCCCC2)C(C#N)=C(SCC(N)=O)N1	TDP1 cell noCPT 16µM, TDP1 cell CPT inconclusive
O=C1NN(c2ccc(F)cc2)C(=O)/C1=C/c1cccs1	IL-1B inflam inh -51
C[C@H](CO)N1C[C@H](C)[C@@H](CN(C)S(C)(=O)=O)Oc2ccc(NC(=O)Nc3ccc4c(c3)OCO4)cc2C1=O	none
CCOc1ccc(N2C(=O)CC(N)C2=O)cc1 (stereo unspecified)	TDP1 cell noCPT 2.59µM, TDP1 cell CPT 1.84µM
CC(C)C[C@H]1CN=C(Nc2ccccc2)N1CC1CCC(C(C)(C)C)CC1 (stereo partly specified)	HT1080 IDH1KD tx inconclusive, TDP1 cell noCPT 6.5µM, ELG1 DNA repair inconclusive, TDP1 cell CPT 5.8µM, IL-1B inflam inh -87
COc1ccccc1CN1CCN(C(=O)c2cccc3ccccc23)CC1	TDP1 cell noCPT inconclusive (no result: ELG1 DNA repair)
CC(=O)NC1=NN(C(C)=O)C(C)(c2cccs2)S1 (stereo unspecified)	HT1080 IDH1KD tx 4.6µM, TDP1 cell noCPT inconclusive, HT1080NT lethal 2.9µM, TDP1 cell CPT inconclusive
C[n+]1nc(Nc2ccccc2)sc1-c1ccc(C(=O)O)cc1	none (no result: HT1080 IDH1KD tx, TDP1 cell noCPT, HT1080NT lethal, TDP1 cell CPT, IL-1B inflam inh)
CC1CC2C3CCC4=CC(=O)C=C[C@]4(C)[C@@]3(Cl)C(O)C[C@]2(C)C1(OC(=O)c1ccco1)C(=O)CCl (stereo partly specified)	none (no result: HT1080 IDH1KD tx, ELG1 DNA repair, HT1080NT lethal, IL-1B inflam inh)
Cc1cc(C(=O)Cn2nc(C(=O)O)c3ccccc3c2=O)c(C)n1-c1ccc(F)cc1	TDP1 cell noCPT inconclusive, ELG1 DNA repair inconclusive, TDP1 cell CPT 29µM
COC(=O)c1cc(S(=O)(=O)C(C)C)c(S(C)=O)s1 (stereo unspecified)	TDP1 cell noCPT inconclusive, HT1080NT lethal inconclusive, IL-1B inflam inh -100
COc1ccc(C2CC(c3ccccc3Br)=NN2c2ccc(S(N)(=O)=O)cc2)cc1 (stereo unspecified)	HT1080 IDH1KD tx inconclusive, HT1080NT lethal inconclusive
COCCOC(=O)C1=C(C)NC(C)=C(C(=O)OC(C)C)C1c1cccc([N+](=O)[O-])c1 (stereo unspecified)	TDP1 cell noCPT 15µM!, ELG1 DNA repair 11.6µM, TDP1 cell CPT inconclusive
O=C(C1CCCN(c2ncnc3c2nc2n3CCCCC2)C1)N1CCN(c2cccc(Cl)c2)CC1 (stereo unspecified)	HT1080 IDH1KD tx inconclusive, TDP1 cell noCPT 18.4µM, ELG1 DNA repair 8.2µM, HT1080NT lethal inconclusive, TDP1 cell CPT 23.1µM, IL-1B inflam inh inconclusive
CCOC(=O)c1ccc(S(=O)(=O)N2CCC(C(=O)NCC3CCCCC3)CC2)cc1	none
C[C@@H](NC(=O)c1[nH]cnc1C(=O)Nc1ccon1)c1ccccc1	HT1080 IDH1KD tx inconclusive, TDP1 cell noCPT inconclusive, TDP1 cell CPT 16µM
COc1cccc(N=C(N)N=C(N)N)c1	none
